# Screens (PubChem BioAssay)
# A selection: hits, their analogues and other compounds. The true share with any hit is near 19%.
# Shiga inhibitor – A qHTS for Small Molecule Inhibitors of Shiga Toxin. inhibition, % at 38.7 µM. AID 2315, 2010. Vero cells, Shiga toxin protein synthesis inhibition reporter. actives 9.2% (n = 290,000); in the data active = inhibition mostly above about 28%, no sharp cut-off; inactive = mostly below about 43%; note: 0% is about no effect
# SARS PLpro yeast – qHTS of Yeast-based Assay for SARS-CoV PLP; Potency, µM (doses to about 32.9 µM), for inactives: top-dose activity, positive = growth rescue, usual class: activators; S. cerevisiae expressing SARS-CoV PLpro, growth rescue; actives 0.19% (n = 330,000); calls by dose curve; note: potency is the fitted concentration of half-maximal effect; 0% is about no effect; nearly all actives have a fitted effect of over 55% in size
# AMA1 RON2 block – qHTS for Inhibitors of AMA1-RON; Towards Development of Antimalarial Drug Lead: Primary Screen | AlphaScreen AMA1-biotinylated RON2 peptide binding | actives 0.2% (n = 360,000) | Potency, µM (doses to about 58.2 µM), for inactives: top-dose activity change, negative = inhibition, most hits filed as inhibitors | AID 720542, 2013 | Plasmodium falciparum AMA1 (3D7) - RON2 peptide interaction;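 note: potency is the fitted concentration of half-maximal effect; 0% = vehicle wells and -100% = peptide control; nearly all actives have a fitted effect of over 45% in size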
#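 AMA1 (3D7) with his tag at 25 nM final met compounds first, then biotinylated RON2 peptide at 25 nM; detection used donor plus acceptor beads, 10 µg/mL apiece, read by AlphaScreen after 30 min at room temperature.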
# Pf growth 48h – Primary qHTS for delayed death inhibitors of the malarial parasite plastid, 48 hour incubation | P. falciparum luciferase growth in erythrocytes, 48 h | Potency, µM (series often up to 28.7 µM), for inactives: top-dose activity change, negative = inhibition, usual class: inhibitors | actives 5.9% (n = 310,000) | AID 504832, 2011; note: potency is the fitted concentration of half-maximal effect; % is set by controls: 0 for no effect and ±100 for the full control effect
#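 Cell-based growth assay: transgenic P. falciparum expressing firefly luciferase, cultured in red cells within RPMI 1640 containing 0.5% w/v Albumax, 24 mM bicarbonate and gentamycin. A drop in luciferase activity indicates inhibition.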
# Cycloheximide cs – Cycloheximide Counterscreen for Small Molecule Inhibitors of Shiga Toxin. actives 12% (n = 300,000). cell reporter, cycloheximide protein synthesis inhibition counterscreen. max response, %; in the data active = max response mostly above about 13%, no sharp cut-off; inactive = mostly below about 14%; note: read at 38.3 µM for the half of the compounds with a filed dose; 0% is about no effect
# Pf growth 96h – Primary qHTS for delayed death inhibitors of the malarial parasite plastid, 96 hour incubation. P. falciparum luciferase reporter growth, 96 h. Potency, µM (top dose mostly 28.7 µM), for the others: top-dose activity change, negative = inhibition, hits mostly inhibitors. actives 6.9% (n = 320,000). AID 504834, 2011; note: potency is the fitted concentration of half-maximal effect; % is set by controls: 0 for no effect and ±100 for the full control effect
#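 96 h incubation, 37 C, 5% CO2, of luciferase-reporter P. falciparum-infected RBCs (2% hematocrit, 0.05% parasitemia final) with test compounds; endpoint luminescence.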
# * hit, by the source's call; ? = inconclusive; . = no result shown; ! = not active in a repeat; [ ] = dose if it differs, or a comment. Unless noted, calls come from the whole dose curve; as a rule, active = well fitted curve in the direction sought with a large enough effect; inconclusive = small, poorly fitted or top-dose-only effect, or another doubt; inactive = no such curve, though single readings can be large; an effect the other way counts as inactive or inconclusive.
SMILES,Shiga inhibitor,SARS PLpro yeast,AMA1 RON2 block,Pf growth 48h,Cycloheximide cs,Pf growth 96h
COc1ccc(CN2CCNC(=O)C2CC(=O)NCCc2cnccn2)cc1C (stereo not drawn),-11,2%,10%,0%,-1,15µM*
COc1ccc(N(C)S(=O)(=O)c2ccc(Cl)c(C(=O)NCC(C)(C)N3CCOCC3)c2)cc1,.,0%,-16%,?,.,?
COc1cccc(N=c2oc3cc(O)ccc3cc2C(=O)NCC2CCCO2)c1 (stereo not drawn),65,1%,-10%,?,13*,?
O=C(CN1CCN(c2ccccc2)CC1)NC(=O)NCc1ccco1,25,-4%,-8%,-6%,-2,-5%
O=C(Nc1ccccc1)Nc1nc(-c2ccc(F)cc2)cs1,31,-5%,-19%,?,14,-26%
Cc1cccc(NC(=S)N=Nc2c(O)n(CN3CCOCC3)c3ccccc23)c1C,-7,-39%,31%,4.7µM*,1,1%
COc1cccc(-c2nnc3sc(-c4ccccn4)nn23)c1,26,-1%,6%,-18%,3,?
Cc1noc(C)c1COc1ccc(C(=O)OCC(=O)Nc2c(C)n(C)n(-c3ccccc3)c2=O)cc1,-3,1%,7%,-12%,-2,?
CCN1CCN(Cc2ccc(NC(=O)c3cc(NC(=O)C(=O)c4c[nH]c5ccccc45)cc(OC)c3)cc2C(F)(F)F)CC1,25,1%,?,0.37µM*,10,0.13µM*
COc1ccc(CN2CC(=O)N(c3ccccc3C)C2=S)cc1OC,-9,1%,-3%,9.3µM*,0,96%
N#Cc1cnn2c(=O)[nH]cnc12,.,.,-7%,.,.,.
O=C(Nc1cccc(Cl)c1)Nc1nccs1,98*,-6%,21%,43%,69*,?
CCn1c2ccccc2c2cc(NC(=O)C(C)Oc3ccc(OC)cc3)ccc21 (stereo not drawn),-3,0%,-8%,?,1,5.9µM*
CCNC(=O)c1ccc2c(c1)C1C3CCC(C3)C1C(c1ccccc1)N2 (stereo not drawn),-8,-72%,-19%,7.4µM*,-2,50%
CC(=O)OCC(=O)[C@@]1(O)[C@H](C)C[C@@H]2[C@H]3CCC4=CC(=O)C=C[C@]4(C)[C@]3(F)[C@@H](O)C[C@@]21C,.,.,.,-3%[12.8 µM],.,-22%[12.8 µM]
c1ccc(-c2noc(CCC3CCCC3)n2)cc1,4,0%,0%,38%,20*,?
Cc1ccc(C(=O)NCc2ccco2)cc1,37,2%,8%,-7%,18*,-11%
Cc1ccc(C(=O)N2CCN(Cc3ccc4c(c3)OCO4)CC2)cc1S(=O)(=O)N1CCOCC1,-9,0%,0%,?,-2,10µM*
O=C(CCn1cccc1)NCc1ccc2c(c1)OCO2,15,?,-8%,-7%,-1,28%
Cc1ccc(S(=O)(=O)N2CCCCC2)cc1NC(=O)COC(=O)c1cccc(O)c1,.,.,-5%,.,.,.
Clc1ccc2c(N3CCNCC3)ccnc2c1,-8,.,-5%,?,-3,.
CC1(NC(=O)/C=C/c2nc3ccccc3s2)CCS(=O)(=O)C1 (stereo not drawn),.,5%,-10%,-26%,.,?
Cc1noc(C)c1S(=O)(=O)N1CCC(C(=O)N2CCN(Cc3ccc4c(c3)OCO4)CC2)CC1,-6,2%,-3%,?,-1,5.9µM*
C/C(CCN1CCc2nc(-c3ccccc3)c(-c3ccccc3)cc2C1)=N\O[C@@H](C)c1cn([C@H](CO)Cc2ccccc2)nn1,-10,4%,.,?,-2,13µM*
COC(=O)C1=C(c2ccc(F)cc2OCc2ccccc2)C[C@@H]2CC[C@H]1N2C(=O)NCCCc1ccccc1,.,0%,-9%,12µM*,.,5.2µM*
SMILES,Shiga inhibitor,SARS PLpro yeast,AMA1 RON2 block,Pf growth 48h,Cycloheximide cs,Pf growth 96h
COc1ccc(OC)c(NC2c3ncccc3C(=O)N2Cc2ccco2)c1 (stereo not drawn),-11,-19%,-4%,-8%,-2,-9%
Cc1ccc(N(CC(=O)N2CCc3ccccc32)S(=O)(=O)c2cccs2)cc1,-8,-8%,2%,.,0,?
COc1ccc(OC)c(/C=N/N=C2\SCC(=O)N2Cc2ccco2)c1,2,-2%,-11%,-7%,18*,-1%
CCOC(=O)c1ccc(-n2ccnc2)c(NC(=O)c2cccc(Br)c2)c1,-7,10%,-3%,0%,-4,1%
Cc1csc2ncc(C(=O)Nc3ccccc3F)c(=O)n12,31,-8%,1%,91%,24*,62%
CCCc1ccc2oc(C(=O)N3CCC(C(N)=O)(N4CCCCC4)CC3)c(C)c2c1,-4,7%,-1%,?,13,22%
CCCOc1ccc(NC(=O)CC2Nc3ccccc3NC2=O)cc1 (stereo not drawn),-11,-1%,-1%,1%,0,?
O=C(Cc1ccc2cccnc2c1)c1ccc(O)cc1O,34*,2%,35%,.,29*,.
Cc1cc(C)cc(Nc2ncc3c(n2)CC(c2ccco2)CC3=O)c1 (stereo not drawn),-2,-22%,23%,-19%,7,12%
Cc1ccc(C(=O)C(C(=O)/C=C/c2ccccc2)=C2SCCCS2)cc1,40,-4%,-28%,5.2µM*,20*,9.3µM*
C/C(CC(=O)Nc1cccc(Cl)c1Cl)=N\NC(=O)c1ccccc1N,112*,-1%,83%,6%,37*,28%
O=C(Nc1cccc(Cn2cccn2)c1)c1cc2c(s1)CCCC2,143*,-1%,13%,110%,77*,.
COc1cc2[nH]c(=S)nc(NCCc3ccc(C)cc3)c2cc1OC,-5,0%,52%,2.6µM*,-1,8%
COCCCC1CCN(Cc2nc(-c3ccccc3)no2)CC1,76*,-1%,25%,39%,23*,0%
O=C(Nc1cc(S(=O)(=O)Nc2ccccc2F)ccc1Cl)c1ccc(F)cc1F,.,13%,-10%,.,.,.
CCOc1ccc(OCc2ccc(C(=O)N3CCCCC3)o2)cc1,40*,1%,-5%,-20%,23*,-19%
CCc1ccc(OCc2ccc(C(=O)O)o2)cc1,101*,-3%,9%,207%,64*,7%
Cc1cc(=O)n(-c2ccc3ccccc3n2)[nH]1,51*,?,57%,-12%,47*,3%
CCN(CC)CCn1c(NC(=O)c2ccc(C)cc2)nc2ccccc21,.,-5%,63%,121%,44*,6.6µM*
